Test results reported in PubChem BioAssay AID449768 (Vanderbilt High Throughput Screening Facility, 2010).
About 1,400 (1.3%) of roughly 110,000 compounds were called active.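 The calls were made as follows: active = Z score or B-score, a plate-position-corrected score, falls beyond the plate's 99.7% confidence bounds, in either direction; inactive = both scores lie inside the 99.7% bounds.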 Many of the other results were omitted from the sample, so actives are more common in it than they were.

target: Sodium-dependent dopamine transporter (Homo sapiens) (UniProt Q01959); assay: modulators of human DAT uptake with cocaine – cell-based, LLC-PK1 hDAT, [14C]-dopamine uptake, MLSMR, cocaine antagonist project, primary screen (AID 449768); conditions: LLC-PK1 hDAT cells, [14C]-dopamine uptake with cocaine IC80; at 10 µM; actives deviate in either direction;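 also: scored against the spread of the other compound wells on the same plate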
Sequence (Q01959 whole entry, looked up): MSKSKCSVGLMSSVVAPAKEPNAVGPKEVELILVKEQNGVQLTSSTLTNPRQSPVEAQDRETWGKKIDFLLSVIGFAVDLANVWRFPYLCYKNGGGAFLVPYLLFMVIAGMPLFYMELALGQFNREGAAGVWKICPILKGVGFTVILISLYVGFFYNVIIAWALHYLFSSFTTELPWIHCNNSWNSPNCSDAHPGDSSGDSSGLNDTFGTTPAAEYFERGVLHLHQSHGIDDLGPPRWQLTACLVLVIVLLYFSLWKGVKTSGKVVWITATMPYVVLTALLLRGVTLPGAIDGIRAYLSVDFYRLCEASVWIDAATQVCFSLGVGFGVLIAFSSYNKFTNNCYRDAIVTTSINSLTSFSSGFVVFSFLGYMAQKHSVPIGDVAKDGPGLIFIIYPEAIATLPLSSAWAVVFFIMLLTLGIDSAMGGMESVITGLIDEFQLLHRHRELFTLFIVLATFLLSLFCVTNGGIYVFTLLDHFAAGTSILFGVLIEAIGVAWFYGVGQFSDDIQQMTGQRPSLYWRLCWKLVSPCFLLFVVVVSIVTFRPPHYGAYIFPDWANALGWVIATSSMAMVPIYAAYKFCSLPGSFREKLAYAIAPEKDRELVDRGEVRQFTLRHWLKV

Row | Structure (SMILES) | B-score
1 | COC(=O)C1=C(c2ccccc2)C[C@@H]2CC[C@H]1N2C(=O)N1CCCCC1 | -0.0906 (inactive)
2 | O=C(COc1ccc2ccccc2c1)N1CCN(Cc2ccncc2)CC1 | -1.8 (active)
3 | CC(C)c1ccc(OCC(=O)N2CCN(C)CC2)c(Br)c1 | -0.237 (inactive)
4 | COC(=O)C1=C(c2cc3ccccc3o2)C[C@@H]2CC[C@H]1N2C(=O)NC1CCCCC1 | -0.718 (inactive)
5 | COc1ccccc1CN1CCN(C(=O)Cc2ccccc2)CC1 | 0.503 (inactive)
